According to PubChem BioAssay (Tox21):
Values joined by “and” are separate entries in the source; they are usually repeats but may differ in a detail not shown here. Identical values can stand only once. Inconclusive results are not listed. Active and inactive are the calls of the source. Unless noted, the call rests on the fitted dose curve.

Tests used:
[1] = biological target: Estrogen receptor beta (Homo sapiens) (UniProt Q92731); experiment: qHTS assay to identify small molecule agonists of the estrogen receptor beta (ER-beta) signaling pathway (AID 1259377; active means well fitted activation curve with a large enough effect in the signal ratio in the repeat runs, not every such curve was filed as active; the % refers to the signal ratio)
How it was run: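 Ratiometric beta-lactamase FRET read-out came after 2 h substrate loading at room temperature. It followed 16 h compound treatment at 37C of GripTite HEK293T cells carrying a UAS-bla reporter, plated in 2% charcoal-stripped FBS medium.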

[2] = qHTS assay to identify small molecule agonists of the androgen receptor (AR) signaling pathway in the presence of an antagonist - cell viability counter screen (AID 1259379; active means well fitted curve in the direction sought with a large enough effect in the repeat runs; an effect the other way counts as inactive or inconclusive; further: nearly all actives have a fitted effect of over 25% in size; further: potency means the concentration at half of the fitted maximal effect)
How it was run: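 MDA-kb2 cells (MMTV-luciferase, AR/GR), 3,000/well, 5 h attachment, then 3.0 µM nilutamide (final) and compounds at 15 concentrations. Viability by CellTiter-Fluor fluorescence after 16 h at 37 °C, 0% CO2, in the reporter wells.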

[3] = qHTS assay to identify small molecule agonists of the estrogen receptor beta (ER-beta) signaling pathway - cell viability counter screen (AID 1259380; active means well fitted curve in the direction sought with a large enough effect in the repeat runs; an effect the other way counts as inactive or inconclusive; further: nearly all actives have a fitted effect of over 30% in size; further: potency means the concentration at half of the fitted maximal effect)
How it was run: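 ER-beta-UAS-bla HEK293T cells in medium with 2% charcoal-stripped FBS, pre-incubated 6 hr, then treated 16 hr at 37C. Cytotoxicity read in the same wells by CellTiter-Glo luminescence after 30 min at room temperature.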

[4] = qHTS assay to identify small molecule antagonists of the estrogen receptor beta (ER-beta) signaling pathway - cell viability counter screen (AID 1259382; active means well fitted curve in the direction sought with a large enough effect in the repeat runs; an effect the other way counts as inactive or inconclusive; further: nearly all actives have a fitted effect of over 55% in size; further: potency means the concentration at half of the fitted maximal effect)
How it was run: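 ER-beta-UAS-bla HEK293T cells in 2% charcoal-stripped FBS medium, treated with compound plus 1 nM 17-beta-estradiol for 16 h at 37C. Viability read by CellTiter-Glo luminescence after 30 min at room temperature in the same wells.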

[5] = qHTS assay to identify small molecule agonists or antagonists of the thyroid stimulating hormone receptor (TSHR) signaling pathway - wild type cell line counter screen (AID 1259384)
How it was run: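 Wild-type Hek293 cells, 800/well, 18 h at 37C, then compound with Ro20-1724 for 30 min RT. cAMP by HTRF (cAMP-d2/anti-cAMP cryptate), 1 h RT, fluorescence read. 15 concentrations, triplicates.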

[6] = biological target: Estrogen receptor (Homo sapiens) (UniProt P03372); experiment: qHTS assay to identify small molecule agonists of the estrogen receptor alpha (ER-alpha) signaling pathway in the presence of an antagonist (AID 1259383); further: top concentration of the series differs between compounds; nearly all actives have a fitted effect of over 15% in size
How it was run: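 VM7Luc4E2 cells express endogenous full-length ER-alpha with an ERE-luciferase reporter and were hormone-deprived for 5 days. Compounds at 15 concentrations were added with 10.0nM ICI-182,780 for 22hr at 37C. Luminescence was read with ONE-Glo.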

[7] = biological target: Thyrotropin receptor (Homo sapiens) (UniProt P16473); experiment: qHTS assay to identify small molecule antagonists of the thyroid stimulating hormone receptor (TSHR) signaling pathway (AID 1259385); further: nearly all actives have a fitted effect of over 20% in size
How it was run: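 TSHR-HEK293 cells (800/well) plated 18 h, then compounds with Ro20-1724 and TSH at 1.5 ng/mL final, 30 min at room temperature. cAMP quantified by HTRF (cAMP-d2/anti-cAMP-cryptate, 1 h); 15 concentrations in triplicate.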

[8] = biological target: Estrogen receptor beta (Homo sapiens) (UniProt Q92731); experiment: qHTS assay to identify small molecule antagonists of the estrogen receptor beta (ER-beta) signaling pathway (AID 1259378; active means well fitted inhibition curve with a large enough effect in the signal ratio in the repeat runs, not every such curve was filed as active; the % refers to the signal ratio)
How it was run: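 ER-beta-UAS-bla HEK293T cells in 2% charcoal-stripped FBS medium treated with compound plus 1nM final 17-beta-estradiol for 16 hr at 37C. Beta-lactamase reporter read by FRET substrate fluorescence after 2 hours at room temperature.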

Measured: Potency

Estrogen receptor beta (Homo sapiens), sequence (Q92731 whole entry, looked up): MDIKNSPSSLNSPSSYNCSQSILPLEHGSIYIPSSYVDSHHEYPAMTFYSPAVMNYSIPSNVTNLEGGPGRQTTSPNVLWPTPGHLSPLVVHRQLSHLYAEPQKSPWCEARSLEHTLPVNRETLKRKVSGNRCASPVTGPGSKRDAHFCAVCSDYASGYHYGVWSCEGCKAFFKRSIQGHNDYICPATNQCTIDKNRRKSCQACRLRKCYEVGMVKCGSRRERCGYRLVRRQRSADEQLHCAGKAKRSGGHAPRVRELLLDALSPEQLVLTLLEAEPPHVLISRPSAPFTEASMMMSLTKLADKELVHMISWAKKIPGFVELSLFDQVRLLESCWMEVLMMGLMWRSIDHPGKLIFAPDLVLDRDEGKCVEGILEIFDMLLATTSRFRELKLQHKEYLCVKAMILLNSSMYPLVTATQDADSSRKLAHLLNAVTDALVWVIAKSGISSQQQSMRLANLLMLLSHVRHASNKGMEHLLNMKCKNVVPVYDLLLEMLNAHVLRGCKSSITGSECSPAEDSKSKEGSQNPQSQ
Estrogen receptor (Homo sapiens), sequence (P03372 whole entry, looked up): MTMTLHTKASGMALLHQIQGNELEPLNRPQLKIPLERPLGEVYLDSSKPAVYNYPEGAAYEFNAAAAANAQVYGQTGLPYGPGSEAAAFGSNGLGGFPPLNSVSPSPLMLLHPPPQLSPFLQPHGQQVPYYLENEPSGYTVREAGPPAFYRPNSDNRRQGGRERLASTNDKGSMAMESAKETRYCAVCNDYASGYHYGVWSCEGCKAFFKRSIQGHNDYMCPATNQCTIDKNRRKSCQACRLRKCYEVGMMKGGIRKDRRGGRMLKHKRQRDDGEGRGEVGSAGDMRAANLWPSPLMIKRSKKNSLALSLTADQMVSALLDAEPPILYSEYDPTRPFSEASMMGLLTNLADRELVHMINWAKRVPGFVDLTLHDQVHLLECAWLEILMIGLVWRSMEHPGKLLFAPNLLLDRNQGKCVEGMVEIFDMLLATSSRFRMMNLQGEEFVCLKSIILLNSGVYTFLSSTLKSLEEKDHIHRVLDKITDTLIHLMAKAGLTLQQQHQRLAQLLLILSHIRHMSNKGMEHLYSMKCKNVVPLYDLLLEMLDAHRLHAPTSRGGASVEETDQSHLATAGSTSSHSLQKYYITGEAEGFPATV
Thyrotropin receptor (Homo sapiens), sequence (P16473 whole entry, looked up): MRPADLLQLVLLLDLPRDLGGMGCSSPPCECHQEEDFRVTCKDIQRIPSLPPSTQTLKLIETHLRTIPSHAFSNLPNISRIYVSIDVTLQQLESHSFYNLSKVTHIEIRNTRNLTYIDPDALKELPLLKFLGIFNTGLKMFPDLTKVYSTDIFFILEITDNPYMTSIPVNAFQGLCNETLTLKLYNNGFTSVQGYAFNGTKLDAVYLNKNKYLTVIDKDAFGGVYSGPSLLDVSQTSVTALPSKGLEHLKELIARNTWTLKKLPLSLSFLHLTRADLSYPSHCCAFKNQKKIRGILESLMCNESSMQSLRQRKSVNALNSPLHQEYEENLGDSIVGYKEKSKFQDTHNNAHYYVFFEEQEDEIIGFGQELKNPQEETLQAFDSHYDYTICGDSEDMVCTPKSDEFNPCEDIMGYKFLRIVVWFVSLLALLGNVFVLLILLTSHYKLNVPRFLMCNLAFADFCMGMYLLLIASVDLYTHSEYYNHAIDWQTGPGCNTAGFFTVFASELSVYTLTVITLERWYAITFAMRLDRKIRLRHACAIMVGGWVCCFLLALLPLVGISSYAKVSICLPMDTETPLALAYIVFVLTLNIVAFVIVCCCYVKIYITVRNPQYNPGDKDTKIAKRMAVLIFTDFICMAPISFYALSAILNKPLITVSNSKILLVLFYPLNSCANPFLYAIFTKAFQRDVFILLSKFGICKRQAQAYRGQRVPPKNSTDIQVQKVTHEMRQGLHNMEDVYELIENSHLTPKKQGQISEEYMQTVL

CCc1cccc(N(C)C(N)=Nc2cccc3ccccc23)c1
inactive: [1] | [2] | [4] | [5]
active: [3] 2.66 µM

OC(CCCN1CCCCC1)(c1ccccc1)c1ccccc1
not listed: [1] | [8]
inactive: all other assays above

CNC(=S)NC
inactive: [2] | [6] | [5] | [7]
active: [3] 13.7 µM

COCCOC(=O)C1=C(C)NC(C)=C(C(=O)OC/C=C/c2ccccc2)C1c1cccc([N+](=O)[O-])c1 (stereo not drawn)
not listed: [1] | [8]
inactive: all other assays above

CC(C)(C)C(=O)O
inactive: [1] | [3] | [4] | [5] | [7]

O=C(CS)OCCOC(=O)CS
active: [3] 30.6 µM
inactive: [2] | [4] | [5] | [7]

CCCCC/C(=C\c1ccccc1)CO
inactive: [1] | [4] | [5] | [7]

CC1(C)C2=CCCC(C)(C)[C@]23CC[C@H]1C3
inactive: [2] | [5] | [7]

CCOC(=N)CC(=O)OCC
inactive: [1] | [2] | [6] | [5] | [7]

C=CC(C)(O)CCCC(C)CCCC(C)CCCC(C)C (stereo not drawn)
not listed: [2] | [8]
inactive: all other assays above

Nc1nccs1
inactive: [8] | [2] | [3] | [4]

CCCOc1ccc(S(=O)(=O)N2CCN(CC)CC2)cc1-c1nc2c(CC)n(Cc3ccccn3)nc2c(=O)[nH]1
inactive: [3] | [4] | [6] | [5]

CCCCCCCCSCCO
inactive: [3] | [4] | [5] | [7]

O=C(OCCOCCO)c1ccccc1Nc1cccc(C(F)(F)F)c1
inactive: [3] | [4] | [6] | [5] | [7]

N#C/C(=C1/SC[C@@H](c2ccc(Cl)cc2Cl)S1)n1ccnc1
inactive: [3] | [4] | [5]

Cc1oc(C)c(C(=O)Nc2ccccc2)c1C
inactive: [4] | [6]

CCCCC(=O)O[C@]1(C(=O)CO)[C@@H](C)C[C@H]2[C@@H]3CCC4=CC(=O)C=C[C@]4(C)[C@@]3(F)[C@@H](O)C[C@@]21C
active: [3] 15.4 µM
inactive: [2] | [6] | [5]

COCc1c(C(C)C)nc(C(C)C)c(/C=C/[C@@H](O)C[C@@H](O)CC(=O)O)c1-c1ccc(F)cc1
active: [3] 298 nM and 1.08 µM
inactive: [2] | [6] | [5] | [7]

CCCC1C(CC)=CC(CC)=CN1c1ccccc1 (stereo not drawn)
active: [2] 48.6 µM
not listed: [6] | [8]
inactive: all other assays above

O=C(CCCCCCC(=O)Nc1ccccc1)NO
inactive: [6] | [5] | [7]
active: [3] 2.66 µM | [4] 1.19 µM

CN(C)CCOC1=Cc2ccccc2Sc2ccc(Cl)cc21
inactive: [2] | [6] | [5]
active: [3] 26.6 µM

C(=C\c1ccccc1)/CN1CCN(C(c2ccccc2)c2ccccc2)CC1
inactive: [2] | [5]
